HTRA1 inhibitor = HTRA1 (human) protease inhibition | Q92743 | recombinant HTRA1, FP-rhodamine activity-based probe, fluorescence polarization | inhibition, % at 5.96 µM | actives 0.5% (n = 340,000) | AID 504803; in the data active means inhibition above about 36%
PAFAH2 FP inh = inhibitors of human PAFAH2 | Q99487 | recombinant PAFAH2, FP-rhodamine activity probe, fluorescence polarization | inhibition, % at 3.39 µM | actives 0.99% (n = 340,000) | AID 492956;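 active means inhibition above the mean over all tested compounds plus 3 SD, cut at about 30% in these data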;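 further: inhibitors block probe labeling of enzyme so polarization drops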
DAGLB inh = blocks human DAGLB lipase activity | Q8NCG7 | HEK293T DAGLB membrane lysate, EnzChek fluorogenic substrate | inhibition, % at 5.17 µM | actives 0.059% (n = 340,000) | AID 504411; in the data active means inhibition above about 34%
Target sequence (Q8NCG7 whole entry, looked up): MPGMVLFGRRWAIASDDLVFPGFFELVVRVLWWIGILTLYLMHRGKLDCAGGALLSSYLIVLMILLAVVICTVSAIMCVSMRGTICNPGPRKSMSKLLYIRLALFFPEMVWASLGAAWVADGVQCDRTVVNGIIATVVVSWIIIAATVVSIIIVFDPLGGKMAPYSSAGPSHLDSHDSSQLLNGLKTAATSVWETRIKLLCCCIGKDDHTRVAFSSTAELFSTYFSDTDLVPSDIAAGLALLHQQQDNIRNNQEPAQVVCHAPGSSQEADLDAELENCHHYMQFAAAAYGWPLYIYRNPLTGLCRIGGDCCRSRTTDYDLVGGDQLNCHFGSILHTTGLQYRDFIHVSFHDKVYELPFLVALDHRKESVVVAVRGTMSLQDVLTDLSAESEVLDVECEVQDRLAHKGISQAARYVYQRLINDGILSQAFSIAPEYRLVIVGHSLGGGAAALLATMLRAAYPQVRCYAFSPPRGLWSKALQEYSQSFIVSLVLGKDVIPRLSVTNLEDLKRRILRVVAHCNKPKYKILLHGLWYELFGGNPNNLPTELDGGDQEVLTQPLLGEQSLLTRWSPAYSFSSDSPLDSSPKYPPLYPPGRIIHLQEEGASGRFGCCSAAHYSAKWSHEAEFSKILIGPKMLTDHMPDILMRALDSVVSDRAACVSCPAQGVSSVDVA
PAFAH1B3 FP inh = blocks human PAF acetylhydrolase 1B catalytic subunit 3 | recombinant PAFAH1B3, FP-rhodamine probe, fluorescence polarization | inhibition, % at 3.39 µM | actives 0.28% (n = 340,000) | AID 492972;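 active means inhibition above the screen-wide average of all tested compounds plus 3 SD, cut at about 25% in these data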
PAFAH1B2 FP inh = PAFAH1B2 (human) inhibition; P68402; recombinant PAFAH1B2, FP-rhodamine activity probe, fluorescence polarization; inhibition, % at 3.39 µM; actives 1.2% (n = 340,000); AID 492953;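 active means inhibition above the mean of all tested compounds plus 3 SD, cut at about 24% in these data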
pPAFAH FP inh = pPAFAH (human) enzyme inhibition. Q13093. actives 1.5% (n = 330,000). recombinant pPAFAH, FP-rhodamine probe fluorescence polarization. AID 463082. inhibition, % at 3.39 µM;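 active means inhibition above the mean inhibition across the screen plus 3 SD, cut at about 25% in these data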;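 further: inhibitors block binding of the rhodamine activity-based probe so polarization drops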
Of the large screens only hits and unclear results are named; the others gave an inactive call. In the library only some 2.8% were active in any assay of this set; here they are far more common.

Clc1cnc(Nc2cccnc2)c(Cl)c1	none
CCCCCCCN=CC1=C(O)CC(c2ccccc2)CC1=O (stereo not drawn)	PAFAH1B2 FP inh 26
O=C(CCCN1C(=O)/C(=C/c2ccccc2Cl)SC1=S)NNC(=O)c1ccccc1	pPAFAH FP inh 32.1
CC(C(=O)Nc1ccc(O)cc1C(=O)O)N1C(=O)/C(=C\c2cccs2)SC1=S (stereo not drawn)	pPAFAH FP inh 28.4
O=C(OCc1c(Cl)cccc1Cl)c1ccncc1	pPAFAH FP inh 27.1
Cc1sc2ncnc(NCCc3ccc(S(N)(=O)=O)cc3)c2c1C	none
Nc1nnc(/C=C/c2ccccc2Cl)s1	none
CCOC(=O)c1c(C)[nH]c(C)c1C(=O)COC(=O)c1cccc(S(=O)(=O)N(CC)CC)c1	none
COc1ccc(NS(=O)(=O)c2ccc(NC(=O)C(CCSC)NC(N)=O)cc2)cc1 (stereo not drawn)	pPAFAH FP inh 31.0
COc1ccc(C(=O)NC2CCCCCC2)cc1S(=O)(=O)Nc1ccc(Br)cc1	none
COc1ccc(NS(=O)(=O)c2cccc(C(=O)NCC3(N(C)C)CCCCC3)c2)cc1	pPAFAH FP inh 29.5
CN(CC(=O)Nc1ccc(F)c(F)c1F)C(=O)c1ccc2c(c1)OCCO2	none
CC(=O)NC(=S)Nc1ccc(-c2nc3ccc(C)cc3s2)cc1	none
COCCNC(=O)CSCc1cc(C)cc(C)c1	none
COC(=O)N/N=C/c1cn(CCOc2cccc(OC)c2)c2ccccc12	none
N#Cc1c(-c2ccco2)cc(-c2ccccc2)[nH]c1=O	none
C#CCN(C(=O)CC1C(=O)NCCN1C/C=C/c1ccccc1)C1CCCCC1 (stereo not drawn)	none
Cc1c(C(=O)N2CCCCC2)c(S(=O)(=O)N2CCN(c3ccc(Cl)cc3)CC2)c(C)n1C	pPAFAH FP inh 25.1
CN(c1ccc(Cl)cc1)c1cc(=O)n(C)c2ccccc12	PAFAH1B2 FP inh 29
O=C(NCCc1ccc(Cl)cc1)c1cc2ccccn2n1	PAFAH1B2 FP inh 30
O=C1/C(=C/c2ccccn2)SC(=S)N1Cc1ccccc1	none (no result: HTRA1 inhibitor, PAFAH2 FP inh, DAGLB inh, PAFAH1B3 FP inh, PAFAH1B2 FP inh)
O=C(NCC1CCCO1)c1ccc(NC(=O)c2ccc([N+](=O)[O-])cc2)cc1 (stereo not drawn)	none
Cc1ccc(C(=O)OCC(=O)N2c3ccccc3NC(=O)C2(C)C)cc1S(=O)(=O)N1CCCCC1	PAFAH1B2 FP inh 27
CC(C)n1c(N2CCN(C(=O)c3cccs3)CC2)nc2ccccc21	none
CCCCCCNC(=O)OC12CN(C(=O)OC(C)C)N(C(=O)OC(C)C)CC1(O)CN(S(=O)(=O)c1ccc(C)cc1)C2 (stereo not drawn)	none (no result: PAFAH2 FP inh, PAFAH1B3 FP inh, PAFAH1B2 FP inh, pPAFAH FP inh)
O=C(/C=C/c1ccc(O)c([N+](=O)[O-])c1)c1ccc2ccccc2c1	PAFAH2 FP inh 44.0, PAFAH1B2 FP inh 28.8, pPAFAH FP inh 31.6
N#Cc1ccc(NC(=O)COC(=O)CCNS(=O)(=O)c2ccccc2)cc1	pPAFAH FP inh 29
O=C(/C=C\c1ccco1)NC(=S)Nc1ccccc1O	pPAFAH FP inh 33
COc1ccc(C(CNC(=O)c2ccc(S(=O)(=O)N3CC(C)CC(C)C3)cc2)N(C)C)cc1 (stereo not drawn)	none
Cc1cc([N+](=O)[O-])c2c(c1C)C1C=CCC1C(c1ccccn1)N2 (stereo not drawn)	pPAFAH FP inh 28 (no result: HTRA1 inhibitor, PAFAH2 FP inh, DAGLB inh, PAFAH1B3 FP inh, PAFAH1B2 FP inh)
O=c1[nH]c(C2CCCN(S(=O)(=O)Cc3ccccc3)C2)nc2c1nnn2Cc1cccc(Cl)c1 (stereo not drawn)	pPAFAH FP inh 28
CCOC(=O)CC(=O)CSc1nc(N)c(C#N)c(-c2ccc(F)cc2)c1C#N	pPAFAH FP inh 28
O=C(COC(=O)c1cc([N+](=O)[O-])ccc1N1CCOCC1)NCc1ccc(Cl)cc1Cl	none
O=C(CCCN1C(=O)/C(=C\c2ccccc2)SC1=S)Nc1ccc(O)cc1C(=O)O	PAFAH1B2 FP inh 63.6
O=C(COC(=O)c1ccc(O)cc1)Nc1ccc(Cl)cc1	pPAFAH FP inh 27.3 (no result: HTRA1 inhibitor, PAFAH2 FP inh, DAGLB inh, PAFAH1B3 FP inh, PAFAH1B2 FP inh)
CCOc1ccccc1CN1C(=O)NC2(CCCCCC2)C1=O	none
COc1ccc(Oc2coc3cc(OC(=O)N4CCOCC4)ccc3c2=O)cc1	pPAFAH FP inh 34
O=C(Cc1cc(=O)oc2cc(O)ccc12)N[C@@H](Cc1c[nH]c2ccccc12)C(=O)O	none
CCN1CCN(c2cc(N3CCN(C(=O)c4ccco4)CC3)c3c4c(onc24)-c2ccccc2C3=O)CC1	HTRA1 inhibitor 70, pPAFAH FP inh 27
CCOC(=O)c1ccc2[nH]c(C)c(C)c2c1	none
Cc1snc(SCc2ccc(Cl)cc2)c1C#N	PAFAH1B2 FP inh 28
COc1ccc(-c2ccc(CCC(=O)O)n2Cc2ccco2)cc1	pPAFAH FP inh 28
Cc1cc(NCCCn2ccnc2)n2nc(C)c(-c3ccc(Cl)cc3)c2n1	pPAFAH FP inh 25
CCN(CC(=O)Nc1ccc(NC(C)=O)cc1)C(=O)c1cccc(N2C(=O)c3ccccc3C2=O)c1	none (no result: pPAFAH FP inh)
COc1cc(Cl)c(C)cc1NC(=O)CSCC#N	none
O=C(CNC(=O)c1cccc(Cl)c1)NCC(c1cccs1)N1CCOCC1 (stereo not drawn)	none
COc1ccc(C2c3sc(=O)[nH]c3SC3C4CCC(C4)C23)cc1OC (stereo not drawn)	none
CN(C(=O)COC(=O)C12CC3CC(CC(C3)C1)C2)c1c(N)n(Cc2ccccc2)c(=O)[nH]c1=O	none
Cc1cc(C(=O)OCC(=O)NCc2cccs2)ccc1[N+](=O)[O-]	pPAFAH FP inh 31.4
CC1(C)CC(=O)C(CC(=O)NC2CCCc3ccccc32)C(=O)C1 (stereo not drawn)	none
Cc1oc(C)c2c(=O)ccc3c(c12)OC(N)=C(C#N)C3c1ccc(F)cc1 (stereo not drawn)	pPAFAH FP inh 32
CC(=O)N1CCN(C(=O)CSc2nnc(C)n2-c2ccccc2)CC1	none
O=C(O)c1ccc(Nc2nc3ccccc3nc2NS(=O)(=O)c2ccc(F)cc2)cc1	none
CC(=O)c1ccc(OCC(=O)NCc2ccc(F)cc2)cc1	none
COc1ccc(NC(=O)N2CCCC(c3nc(-c4ccc(C(C)C)cc4)no3)C2)cc1 (stereo not drawn)	PAFAH1B2 FP inh 30
COc1ccc(-n2c(SC3CCOC3=O)nc3ccccc32)cc1 (stereo not drawn)	pPAFAH FP inh 31
COc1ccc(NS(=O)(=O)c2cccc(C(=O)NNC(=O)c3cccn3C)c2)cc1	pPAFAH FP inh 34.2
O=C1N=C(N2CCN(c3cccc4ccccc34)CC2)S/C1=C/c1cccs1	none

Compound activity: PubChem BioAssay, The Scripps Research Institute Molecular Screening Center
